19 molecules from PubChem BioAssay (EPA / NIEHS) can be followed below.

Active and inactive are the calls of the source. How the source made its calls: active means hit-call score of the fitted dose curve at least 0.9, where 1 is the maximum; inactive means score below 0.9.

Common to all, as to conditions: mRNA level, 48 h; actives raise or lower the signal
Read-out in assay [1]: Bcl-2 (BAX) gene, BAX (gene 581)
Briefly: LTEA_HepaRG_BAX: Life Technologies and Expression Analysis (LTEA) Assay for Bcl-2 (BAX) gene using HepaRG (AID 2283470). The method, boiled down: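 Differentiated HepaRG cells exposed 48 h in serum-free induction medium, eight half-log concentrations from 100 uM, in duplicate, 0.5% DMSO vehicle. BAX mRNA by TaqMan qRT-PCR, normalised to ACTB, GAPDH and POLR2A.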

Read-out in assay [2]: adenosine kinase (ADK) gene, ADK (gene 132)
As to the kind of experiment: LTEA_HepaRG_ADK: Life Technologies and Expression Analysis (LTEA) Assay for adenosine kinase (ADK) gene using HepaRG (AID 2283471). The method, boiled down: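 Read-out is ADK transcript level measured by qRT-PCR and normalised to three housekeeping genes. Cells are human HepaRG, dosed for 48 h at up to 100 uM in 0.5% DMSO. Gain or loss of signal is fitted against DMSO controls.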

Read-out in assay [3]: Alpha-fetoprotein (AFP) gene, AFP (gene 174)
As to the kind of experiment: LTEA_HepaRG_AFP: Life Technologies and Expression Analysis (LTEA) Assay for Alpha-fetoprotein (AFP) gene using HepaRG (AID 2283472). The method, boiled down: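 Differentiated human HepaRG cells exposed 48 h in serum-free induction medium, 8-point half-log series from 100 uM in 0.5% DMSO, duplicate. AFP mRNA by qRT-PCR, normalized to ACTB, GAPDH, POLR2A; bidirectional fit vs DMSO.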

Read-out in a further assay: BCL2L11 (gene 10018)
As to the kind of experiment: LTEA_HepaRG_BCL2L11: Life Technologies and Expression Analysis (LTEA) Assay for Bcl-2 (BCL2L11) gene using HepaRG (AID 2283473). In outline: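 Human hepatic HepaRG cultures are treated 48 h with test chemicals (maximum 100 uM, 0.5% DMSO vehicle). Expression of BCL2L11 is measured by qRT-PCR against ACTB, GAPDH and POLR2A, with activity in either direction scored relative to vehicle.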

Read-out in assay [4]: Apolipoprotein A-V (APOA5) gene, APOA5 (gene 116519)
As to the kind of experiment: LTEA_HepaRG_APOA5: Life Technologies and Expression Analysis (LTEA) Assay for Apolipoprotein A-V (APOA5) gene using HepaRG (AID 2283474). The method, boiled down:
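Concentration-response of APOA5 expression in HepaRG: eight half-log doses to 100 uM, 48 h, qRT-PCR normalized to ACTB/GAPDH/POLR2A, bidirectional fitting with 0.5% DMSO as baseline.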

Read-out in assay [5]: Apoptosis regulator Bcl-2 (Homo sapiens) (UniProt P10415)
As to the kind of experiment: LTEA_HepaRG_BCL2: Life Technologies and Expression Analysis (LTEA) Assay for Bcl-2 gene using HepaRG (AID 2283475). The method, boiled down:
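Differentiated human HepaRG cells in serum-free induction medium exposed 48 h, in duplicate, to 8-point half-log series from 100 uM in 0.5% DMSO. BCL2 mRNA by qRT-PCR (TaqMan/Fluidigm), normalized to ACTB, GAPDH, POLR2A; bidirectional fit against DMSO.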

Read-out in a further assay: Caspase-3 (Homo sapiens) (UniProt P42574)
Briefly: LTEA_HepaRG_CASP3: Life Technologies and Expression Analysis (LTEA) Assay for cysteine-aspartic acid protease (CASP3) using HepaRG (AID 2283477). The method, boiled down:
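Transcript-level assay: CASP3 mRNA in human HepaRG after 48 h treatment, eight half-log concentrations from 100 uM in 0.5% DMSO, quantified by qRT-PCR.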

Read-out in assay [6]: Cytochrome P450 (CYP24A1), CYP24A1 (gene 1591)
Briefly: LTEA_HepaRG_CYP24A1: Life Technologies and Expression Analysis (LTEA) Assay for Cytochrome P450 (CYP24A1) using HepaRG (AID 2283478). The method, boiled down:
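Gene expression of CYP24A1 by TaqMan qRT-PCR in HepaRG after 48 h treatment, highest concentration 100 uM; activity fitted in both directions relative to DMSO vehicle.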

Read-out in assay [7]: Cytochrome P450 (CYP1A2), CYP1A2 (gene 1544)
As to the kind of experiment: LTEA_HepaRG_CYP1A2: Life Technologies and Expression Analysis (LTEA) Assay for Cytochrome P450 (CYP1A2) using HepaRG (AID 2283479). The method, boiled down:
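In duplicate wells, HepaRG cultures maintained in 0.5% DMSO were treated 48 h across an 8-point, half-log series topping at 100 uM; phenobarbital (1 mM) served as induction control. Expression was read by qRT-PCR.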

Read-out in assay [8]: Bcl-2 (BID) gene, BID (gene 637)
Briefly: LTEA_HepaRG_BID: Life Technologies and Expression Analysis (LTEA) Assay for Bcl-2 (BID) gene using HepaRG (AID 2283476). The method, boiled down: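 Gene expression by qRT-PCR in HepaRG cells after 48 h exposure, duplicate wells, eight half-log concentrations topping at 100 uM in 0.5% DMSO. Normalized to ACTB, GAPDH, POLR2A; bidirectional fitting relative to DMSO.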

Caspase-3 (Homo sapiens), sequence (P42574 whole entry, looked up): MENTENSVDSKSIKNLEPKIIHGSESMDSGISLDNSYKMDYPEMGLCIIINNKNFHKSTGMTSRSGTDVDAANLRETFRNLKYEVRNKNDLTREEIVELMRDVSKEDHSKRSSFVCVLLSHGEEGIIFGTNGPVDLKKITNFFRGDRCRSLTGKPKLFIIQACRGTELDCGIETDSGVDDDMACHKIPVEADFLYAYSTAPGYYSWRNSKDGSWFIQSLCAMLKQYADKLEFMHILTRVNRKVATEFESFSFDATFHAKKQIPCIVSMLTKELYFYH
Apoptosis regulator Bcl-2 (Homo sapiens), sequence (P10415 whole entry, looked up): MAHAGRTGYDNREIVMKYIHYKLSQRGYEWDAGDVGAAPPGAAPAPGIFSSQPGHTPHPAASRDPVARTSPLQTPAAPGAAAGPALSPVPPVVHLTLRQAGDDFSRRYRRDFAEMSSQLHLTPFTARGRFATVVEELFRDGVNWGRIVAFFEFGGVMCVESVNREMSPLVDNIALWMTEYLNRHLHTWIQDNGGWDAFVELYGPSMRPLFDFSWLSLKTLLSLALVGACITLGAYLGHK

By AC50 is commonly meant the concentration at which the activity in the assay is half-maximal. On to `CC1(C)C(C(=O)OC(C#N)c2cccc(Oc3ccccc3)c2)C1(C)C` (stereo not given), for which the molecule was called inactive (in [1]; in assay [2]; in assay [3]; with BCL2L11 (gene 10018); in [4]; in assay [5]). Besides, the molecule was classed as inactive (with Caspase-3 (Homo sapiens); in [6]). In assay [7], the AC50 was 39.6 µM (active).

As for `N#CN=C1SCCN1Cc1ccc(Cl)nc1`, the outcome (in [1]; in assay [2]; in assay [3]; with BCL2L11 (gene 10018); in assay [4]; in assay [5]) was inactive. Besides, the outcome (with Caspase-3 (Homo sapiens); in assay [6]) was inactive.

As for `CCOP(=S)(OCC)Oc1nc(Cl)n(C(C)C)n1`, the result (in [1]; in [2]; with BCL2L11 (gene 10018); in assay [5]; with Caspase-3 (Homo sapiens); in [6]) was inactive. For the same molecule, the values for the AC50 in assay [3] and in [4] were 21.2 µM (active) and 21.4 µM (active), respectively.

With `CCOc1cc(C(C)(C)C)ccc1C1COC(c2c(F)cccc2F)=N1` (stereo not given), the molecule was classed as inactive (in assay [1]; in assay [2]; in the assay with BCL2L11 (gene 10018); in assay [4]; in assay [5]; with Caspase-3 (Homo sapiens)). Further, the result in assay [6] was inactive. Besides, in assay [3], the AC50 was 25.7 µM (active).

For `CCCN(CC)CC1COC2(CCC(C(C)(C)C)CC2)O1` (stereo not given), the molecule was called inactive (in [1]; in assay [2]; in assay [3]; with BCL2L11 (gene 10018); in [4]; in assay [5]). Moreover, the outcome (with Caspase-3 (Homo sapiens); in assay [6]; in [7]) was inactive.

`O=C(Nc1ccccc1-c1ccc(Cl)cc1)c1cccnc1Cl`: the molecule was called inactive (in assay [1]; in assay [2]; in the assay with BCL2L11 (gene 10018); in assay [4]; in assay [5]; in the assay with Caspase-3 (Homo sapiens)). For the same molecule, the call in [6] was inactive. Also, the AC50 in assay [3] was 52.5 µM (active).

Take `CN/C(=N\[N+](=O)[O-])NCc1cnc(Cl)s1`: the call (in assay [1]; in [2]; with BCL2L11 (gene 10018); in assay [4]; in [5]; in the assay with Caspase-3 (Homo sapiens)) was inactive. The molecule was called inactive in assay [6] and in assay [7]. In [3], the AC50 is 50 µM (active).

As for `CCNC(=O)NC(=O)C(C#N)=NOC`, the result (in [1]; in assay [2]; with BCL2L11 (gene 10018); in assay [4]; in assay [5]; with Caspase-3 (Homo sapiens)) was inactive. The outcome in assay [6] was inactive. Further, the AC50 in assay [3] was 75.6 µM (active).

`Nc1c(Cl)c(F)nc(OCC(=O)O)c1Cl`: the outcome (in assay [1]; in assay [2]; in [3]; in the assay with BCL2L11 (gene 10018); in assay [4]; in assay [5]) was inactive. Moreover, the outcome (with Caspase-3 (Homo sapiens); in assay [6]; in assay [7]) was inactive.

Regarding `CC(C)NC(=O)N1CC(=O)N(c2cc(Cl)cc(Cl)c2)C1=O`, the outcome (in [1]; in assay [2]; with BCL2L11 (gene 10018); in assay [5]; with Caspase-3 (Homo sapiens); in assay [6]) was inactive. The AC50 in assay [3] was 13.2 µM (active); in [4] it was 22.7 µM (active); in [7], 8.18 µM (active).

With `CC1(C)CCC(=Cc2ccc(Cl)cc2)C1(O)Cn1cncn1` (stereo not given), the outcome (in [1]; in assay [2]; in assay [3]; in the assay with BCL2L11 (gene 10018); in assay [5]; with Caspase-3 (Homo sapiens)) was inactive. Besides, the result in [6] was inactive. In addition, the AC50 in assay [4] is 49.8 µM (active).

For the molecule `CCCCOCN(C(=O)CCl)c1c(CC)cccc1CC`, the call (in assay [1]; in assay [2]; in assay [3]; with BCL2L11 (gene 10018); in [4]; in assay [5]) was inactive. The molecule was classed as inactive (with Caspase-3 (Homo sapiens); in [6]; in [7]).

For the molecule `Cc1nc(N(C)C)nc(OC(=O)N(C)C)c1C`, the outcome (in assay [1]; in [2]; in assay [3]; with BCL2L11 (gene 10018); in assay [4]; in assay [5]) was inactive. For the same molecule, the molecule was classed as inactive (with Caspase-3 (Homo sapiens); in [7]). Moreover, the AC50 in assay [6] was 92.4 µM (active).

For the molecule `N#Cc1c[nH]cc1-c1cccc2c1OC(F)(F)O2`, the AC50 was 23.3 µM (active) in assay [1], 73.3 µM (active) in assay [3] and 20.9 µM (active) in the assay with BCL2L11 (gene 10018). For the same molecule, the result (in assay [2]; in [4]; in assay [8]; with Caspase-3 (Homo sapiens); in assay [6]) was inactive.

For the molecule `CCN(CC)c1nc(C)cc(OP(=S)(OC)OC)n1`, the outcome (in assay [1]; in assay [2]; in assay [3]; in the assay with BCL2L11 (gene 10018); in assay [4]; in [5]) was inactive. Also, the outcome (with Caspase-3 (Homo sapiens); in [6]) was inactive.

Take `COP(=S)(OC)Oc1ccc([N+](=O)[O-])c(C)c1`: the outcome (in [1]; in assay [2]; in assay [3]; with BCL2L11 (gene 10018); in [4]; in [5]) was inactive. Also, the call with Caspase-3 (Homo sapiens) was inactive. For the same molecule, the figures for the AC50 in [6] and in [7] were 0.00316 µM (active) and 50 µM (active), respectively.

Turning to `COCC(C)N(C(=O)CCl)c1c(C)csc1C` (stereo not given), the result (in assay [1]; in [2]; in assay [3]; with BCL2L11 (gene 10018); in [4]; in assay [5]) was inactive. For the same molecule, the outcome (in the assay with Caspase-3 (Homo sapiens); in assay [6]) was inactive.

With `COCc1cnc(C2=NC(C)(C(C)C)C(=O)N2)c(C(=O)O)c1` (stereo not given), the outcome (in assay [1]; in assay [2]; in [3]; with BCL2L11 (gene 10018); in [4]; in assay [5]) was inactive. In addition, the result (in the assay with Caspase-3 (Homo sapiens); in assay [6]) was inactive.

For the molecule `CC1(C)CON(Cc2ccccc2Cl)C1=O`, the molecule was called inactive (in [1]; in assay [2]; in [3]; in the assay with BCL2L11 (gene 10018); in assay [4]; in assay [5]). Besides, the molecule was called inactive (with Caspase-3 (Homo sapiens); in [6]).
